# SW480 rerep – DNA re-replication induction in SW480 cells. Potency, µM (series often up to 46.1 µM), hits mostly activators. AID 624297. SW480 DNA re-replication, Hoechst DNA content imaging, 48 h. hit rate 1.8% among 340,000; further: nearly all actives have a fitted effect of over 55% in size
#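 Quantitative HTS format with DMSO vehicle controls; 48 hr drug incubation at 37 C, then 40 min Hoechst staining and scanning imager measurement at 405 nm excitation.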
# HT1080-NT tox – kills 2HG-producing HT-1080-NT fibrosarcoma cells | AID 686970 | Potency, µM (highest dose often 46.1 µM), usual class: cytotoxic | HT-1080-NT fibrosarcoma viability, CellTiter-Glo ATP luminescence, 48 h | hit rate 1.6% among 360,000;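 further: NT is the 2HG producing partner of a matched IDH1 knockdown line; nearly all actives have a fitted effect of over 55% in size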
#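 Compounds were tested in concentration-response format on HT-1080-NT cells for 48 hours at 37 degrees C. Cell viability came from CellTiter-Glo luminescence; curves were classified by r2, response magnitude and activity.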
# KB-V1 MDR tox – kills drug-selected multidrug resistant KB-V1 cells. KB-V1 MDR cells viability, CellTiter-Glo, 72 h. Potency, µM (titrated, usually from 46.1 µM), usual class: cytotoxic. hit rate 3.4% among 400,000; further: nearly all actives have a fitted effect of over 60% in size
#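 Luminescent ATP read-out (CellTiter-Glo, 10 min) measures survival of drug-selected KB-V1 MDR cells after 72 h, 37 degrees C compound exposure. Medium: phenol-red-free DMEM, 10% FBS. Values from fitted concentration-response curves.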
# MCF10A rerep – induces DNA re-replication in MCF 10a normal breast cells. MCF 10A DNA re-replication, Hoechst nuclear intensity, 48 h. Potency, µM (top dose mostly 46.1 µM), most hits filed as activators. hit rate 2.9% among 350,000. AID 624296; further: nearly all actives have a fitted effect of over 50% in size
# KB-3-1 tox – KB-3-1 parental cell cytotoxicity. KB-3-1 viability, CellTiter-Glo ATP luminescence, 72 h. Potency, µM (series often up to 46.1 µM), usual class: cytotoxic. hit rate 1.4% among 400,000. AID 1347075; further: nearly all actives have a fitted effect of over 60% in size
#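 Using CellTiter-Glo luminescence, growth of non-resistant KB-3-1 adenocarcinoma cells is assessed 72 h after pin-tool compound addition at 37 °C. Normalized responses across the concentration series yield fitted curves.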
# HT1080 IDH1KD tx – toxicity to HT-1080 IDH1 knockdown cells (counter line); AID 686971; HT-1080 IDH1 knockdown viability, ATP luminescence, 48 h; hit rate 2% among 360,000; Potency, µM (titrated, usually from 46.1 µM), most hits filed as cytotoxic
#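 CellTiter-Glo luminescence after 48 h compound exposure at 37 degrees C of IDH1-knockdown HT-1080 cells in 5% FBS RPMI. %Activity scaled between DMSO wells and cell-free media wells, with curves fitted and assigned curve classes.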
# Hits are given with their value; . = inactive; ? = inconclusive; / = no result given; [ ] = remark or other dose. Rows were chosen to be rich in hits. Some 8% of all compounds tested hit in one or more screens of this group. The call rests on the fitted dose curve; in most records, active means well fitted curve in the direction sought with a large enough effect; inconclusive means small, poorly fitted or top-dose-only effect, or another doubt; inactive means no such curve, though single readings can be large; an effect the other way counts as inactive or inconclusive.
SMILES,SW480 rerep,HT1080-NT tox,KB-V1 MDR tox,MCF10A rerep,KB-3-1 tox,HT1080 IDH1KD tx
CCN(CC(=O)Nc1ccc(NC(C)=O)cc1)C(=O)C1CCN(C(=O)c2ccccc2C)CC1,3.7µM,.,.,.,.,.
O=C(C=Cc1ccccc1)CC(c1ccccc1)N1CCOCC1 (stereo not given),3.7µM,4.1µM,.,3.7µM,?,?
COc1ccc(CCNC(=O)C2CCN(S(=O)(=O)N3CCC(C)CC3)CC2)cc1OC,.,.,21µM,.,?,.
COc1ccc(S(=O)(=O)Nc2c(F)cccc2F)cc1,.,.,.,.,.,.
CCOc1cc(CNCCSc2nnnn2C)cc(Br)c1OCc1ccccc1,?,?,?,15µM,?,?
Cc1ccc(NS(=O)(=O)c2cc3c(cc2N(C)C)CCC(=O)N3)cc1C,/,/,.,/,.,/
Cc1ccc(NC(=O)Nc2ccccc2)cc1[N+](=O)[O-],.,.,?,.,.,.
Cc1cc(Cl)ccc1OCC(=O)N1CCCN(C(=O)COc2ccc(Cl)cc2C)CC1,.,.,5.8µM,?,?,.
Cc1cc(S(=O)(=O)N2CCCC2)ccc1OCC(=O)NC1CCCC1,.,.,.,.,.,.
Cc1ncc(S(=O)(=O)c2ccccc2)c(-c2ccccc2)n1,.,.,.,.,.,.
CCCCc1c(O)c2ccccc2[nH]c1=O,.,.,.,.,.,.
Cc1cc(C)c(C#N)c(SCC(O)COc2ccc(Br)cc2)n1 (stereo not given),.,.,.,?,.,?
Cc1cc(Br)ccc1OCCCCNCCO,.,.,.,.,.,.
O=C1CCC(C(=O)N2CCCC(C(=O)c3ccc4c5c(cccc35)CC4)C2)=NN1 (stereo not given),.,.,.,?,15µM,?
Cn1nnc2c[n+](CC(=O)c3ccc4ccccc4c3)cc(Br)c21,?,?,.,?,?,20.6µM
Nc1c(C(=O)O)sc2nc3c(cc12)CCCC3,.,.,.,.,.,.
CCCCSc1nnc2c(n1)OC(c1ccc(Br)s1)N(C(C)=O)c1ccccc1-2 (stereo not given),/,/,.,/,.,/
O=C(CCl)N1c2ccccc2Sc2c1ccc1ccccc21,?,?,?,18µM,?,?
CCOCCCNC(=O)CN1C(=O)/C(=C\c2ccc(C)cc2)Sc2ccccc21,.,.,4.6µM,?,.,.
Cc1nc2c(-c3ccccc3)c(C)nn2c(C)c1CCC(=O)Nc1ccccc1F,/,/,?,/,.,/
O=C(Nc1ccccc1-c1cn2c(CN3CCNCC3)csc2n1)c1cnc2ccccc2n1,/,/,?,/,.,/
CC(NC1CCCC1)C(=O)Nc1ccccc1-c1ccccc1 (stereo not given),.,.,12µM,.,.,.
O=C(Nc1ccon1)c1cc(-c2ccccc2)nc2ccccc12,.,.,?,.,.,.
CN=C(Nc1ccc2c(c1)OCO2)SC1CC(=O)N(c2ccccc2)C1=O (stereo not given),.,.,18µM,.,.,.
Cc1c(C(=O)NCc2ccc(F)cc2)c(-c2ccccc2)nn1-c1ccccc1,.[9.22 µM],.,.,?,.,.
SMILES,SW480 rerep,HT1080-NT tox,KB-V1 MDR tox,MCF10A rerep,KB-3-1 tox,HT1080 IDH1KD tx
CCOC(=O)C1=C(CSc2nc(-c3ccccc3)ccc2C#N)OC(N)=C(C#N)C1c1ccccc1 (stereo not given),15µM,.,.,?,.,.
O=C1CCCC/C1=N\Nc1ccc(OCc2ccccc2)cc1,.,?,.,.,.,5.2µM
CN(C)c1ccc(-c2cc3ccccc3c(=O)o2)cc1,13µM,.,.,14.6µM,.,.
COCCN1C(=O)CN(S(C)(=O)=O)CC1(C)C(=O)NC(C)C (stereo not given),/,.,.,/,.,.
Cc1nn(Cc2ccc(F)cc2)c(C)c1NC(=O)C1c2ccccc2Oc2ccccc21,.,.,.,18µM,.,.
COc1cc(/C=C2\SC(=Nc3ccc(O)cc3)NC2=O)cc(OC)c1O,?,?,.,?,?,?
Cc1ccc(C)c(NC(=O)CSc2nc(N)c(NC(=O)c3cccs3)c(=O)[nH]2)c1,.,.,.,.,.,.
CCCSCCCNC(=O)C1CCN(c2nn3cc(-c4ccc(F)cc4)nc3s2)CC1,/,/,.,/,.,/
COc1ccc2c(c1)C(=O)N1[C@H]3c4cc(Cl)ccc4OC[C@@H]3[C@H](c3ccccc3)[C@]1(C)C(=O)N2,9.2µM,6.51µM,?,?,?,14.6µM
C=CCNC(=O)c1ccc([N+](=O)[O-])c(Cl)c1,.,.,.,.,.,.
Cc1ccnc(NC(=O)Cn2cc([N+](=O)[O-])cn2)c1,.,.,.,.,.,.
CC(=O)c1ccc(N=Nc2ccc(C)cc2)cc1,.,.,.,.,.,.
O=C(NC1CCCCC1)C(c1cccc2ccccc12)n1c(=O)c(-c2cc3ccccc3[nH]2)nc2ccccc21 (stereo not given),/,21µM,.,/,.,18µM
COc1ccc(/C=N/NC(=S)Nc2cc(S(=O)(=O)N3CCOCC3)ccc2N2CCOCC2)cc1O,?,21µM,?,?,?,16µM
O=C(NC(c1ccc(Cl)cc1)c1cnccn1)C1CCN(Cc2ccc(Oc3ccccc3)cc2)CC1 (stereo not given),/,?,?,/,?,16µM
CCn1nnc2c(N3CCCC3)ncnc21,/,.,/,/,/,.
c1ccc2nc3c(cc2c1)CCCCC3,18.4µM,.,.,?,.,.
c1ccc(CNC2=NCCCCC2)cc1,.,.,.,.,.,.
O=c1c2ccccc2nc(/C=C/c2cccc(Br)c2)n1CCCO,?,?,.,?,.,?
Cc1cc2cc(CCNC(=O)C(=O)c3c[nH]c4ccccc34)c(=O)[nH]c2cc1C,.,?,?,?,.,13µM
Cc1ccc(CSC2=NC(C)(C)Nc3ccccc32)c(C)c1,/,/,.,/,.,/
COc1ccccc1N1CCN(S(=O)(=O)CCNC(=O)c2cccs2)CC1,/,.,.,/,.,.
Cc1ccc(-c2nnc(NCc3nc4ccccc4[nH]3)c3ccccc23)cc1S(=O)(=O)N1CCCCC1,.,.,.,?,.,.

# Screening data as filed in PubChem.
